Data as given in PubChem BioAssay (NCATS).
Where “and” joins values, the source holds several entries; their conditions need not be identical. Identical values can stand only once. Inconclusive results are not listed. A number with no mark means an inactive call. Calls of active or inactive are those of the source. Calls come from the whole dose curve; as a rule, active = well fitted cell-killing curve with a large enough effect; inconclusive = small, poorly fitted or top-dose-only effect; inactive = flat fitted curve, though single readings scatter.

test: Cellular viability qHTS for adrenocortical cancer (ACC) cell line SW-13 (AID 1963989); details: SW-13 ACC cells viability, CellTiter-Glo, 48 h; activity (max response): hits give low values; note: nearly all actives have a fitted effect of over 65% in size;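 for activity (max response): cells grown in serum-free medium with ITS supplement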
In short: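 IC50 and maximal-response values come from four-parameter logistic fits of titration data. SW-13 cells in serum-free medium received compounds (up to 46 uM final) for 48 h before CellTiter-Glo luminescence.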
% is set by controls: 0 for no effect and ±100 for the full control effect; potency is the fitted concentration of half-maximal effect.

With `O=P1(N(CCCl)CCCl)NCCCO1` (centres undefined) the activity (max response) was 0.4% and 11%.
With `O=C1CC[C@@]2(O)[C@H]3Cc4ccc(O)c5c4[C@@]2(CCN3CC2CC2)[C@H]1O5` the activity (max response) was 9.15% and -5.08%.
In the case of `Oc1cccc2cccnc12`, the activity (max response) is reported as -4.07% and 11.1%.

Point of comparison: `C[C@@H]1CN(C2CCC(C#N)(c3ccc(F)cc3)CC2)CC[C@]1(C(=O)O)c1ccccc1` (some centres undefined), activity (max response) -0.484%. Against it:
- CN1[C@@H]2CC[C@H]1CC(OC(=O)c1cc(Cl)cc(Cl)c1)C2 (some centres undefined) — lower, -16.8%
- CC1OC(C)OC(C)O1 (centres undefined) — higher, 14%
- COC(=O)[C@@H](N)CCCN/C(N)=N/[N+](=O)[O-] — higher, 3%
- CCC1(c2ccccc2)CCC(=O)NC1=O (centres undefined) — higher, 7.87%
- CC(C)NCC(O)c1ccc([N+](=O)[O-])cc1 (centres undefined) — lower, -6.95%
- C[C@H]1C(=O)O[C@@H]2CCN3CC=C(COC(=O)[C@](C)(O)[C@]1(C)O)[C@H]23 — lower, -4.54%
- COc1ccccc1N1CCNCC1 — lower, -19.4%
- C[C@@H](C1CC[C@@]2(O)C3=CC(=O)[C@@H]4C[C@@H](O)[C@@H](O)C[C@]4(C)[C@H]3CC[C@]12C)[C@H](O)CCC(C)(C)O (some centres undefined) — lower, -1.09%
- CCS(=O)(=O)C(C)(C)S(=O)(=O)CC — lower, -10.9%
- CC(CC(C(N)=O)(c1ccccc1)c1ccccc1)N(C)C (centres undefined) — higher, 5.97%
- O=C(O)c1ccc(=O)[nH]c1 — higher, 7.49%
- ClCCN1CCCC1 — higher, 12.8%
- CCNc1nc(Cl)nc(NCC)n1 — lower, -2.51%
- COC(=O)C1=CCCN(C)C1 — higher, 1.83%
- CC1NCCOC1c1ccccc1 (centres undefined) — lower, -0.553%
- CCC(C(N)=O)N1CCCC1=O (centres undefined) — lower, -1.47%
- COP(=S)(OC)Oc1cc(Cl)c(Cl)cc1Cl — higher, 7.21%
- NP(N)(=O)NC(=O)c1ccc(F)cc1 — higher, 6.62%
- CC(C)(N)Cc1ccc(Cl)cc1 — higher, 9.02%
- NCc1cccnc1 — higher, 4.01%
- C1CN2CCC1CC2 — higher, 2.77%
- CCC(C)C(C)(COC(N)=O)COC(N)=O (centres undefined) — higher, 2.89%
- N[C@@H]1C[C@H]1c1ccccc1 — higher, 6.98%
- Cc1ccc(Cl)c(O)c1 — higher, 12.5%
- NC(=O)OCCCc1ccccc1 — higher, 11.5%
- CC[N+]1(CCOC(=O)C(O)(c2ccccc2)c2ccccc2)CCCCC1 — higher, 4.14%
- O=C(O)COc1ccccc1 — higher, 18.4%
- NCC(CC(=O)O)c1ccc(Cl)cc1 (centres undefined) — lower, -6.89%

For `CCCN(CCC)c1c([N+](=O)[O-])cc(S(N)(=O)=O)cc1[N+](=O)[O-]`, the Potency was 7.94 µM (active).
For `C[C@@H]1O[C@@H](O[C@H]2C[C@@H](O)[C@]3(CO)[C@H]4[C@H](O)C[C@]5(C)[C@@H](C6=CC(=O)OC6)CC[C@]5(O)[C@@H]4CC[C@]3(O)C2)[C@H](O)[C@H](O)[C@H]1O`, the Potency was 20.6 nM (active) and 44.7 nM (active).
